Experimental data published in publication PMC5540273 (PLoS ONE, 2017).

tested on: T1, YANK2; conditions: concentration: 1 μM, replicates: in singlicate; n = 1
T1 construct: gene STK32B
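Also: KINOMEscan kinase panel screen.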

Compound	%Inh [%]
CCc1ccc(-c2ccc3c(c2)-c2c(cnn2C)S(=O)(=O)N3C)cc1	0
c1ccc(-c2n[nH]cc2Nc2ccnc3ccccc23)nc1 [GW694077]	0
c1ccc(Oc2ccc(Nc3ccnc4cc(-c5ccc(CNCCN6CCOCC6)o5)ccc34)cc2)nc1 [GW567145]	0
Cn1cc(-c2[nH]c3cc(NC(=O)[C@H](N)C4CCCCC4)cc4c3c2C=NNC4=O)cn1	0
FC(F)(F)c1ccc(/C=C/c2cncnc2Nc2ccc3[nH]c(Cc4ccccc4)nc3c2)cc1 [GW709199]	0
COc1cc2c(cc1OCCN1CCNCC1)ncc1c3ccc(C#N)cc3[nH]c21	0
CC(=O)N1CCN(c2ccc(Nc3nccc(-c4sc(C(C)C)nc4-c4cccc(NS(=O)(=O)c5cccc(Cl)c5)c4)n3)cn2)CC1 [GSK1660437]	77
Cc1ccc(F)c(C(=O)Nc2cccc(-c3nn4ccccc4c3-c3ccnc(Nc4cccc(F)c4)n3)c2)c1F [GSK361061]	47
Cc1cccc(NC(=O)Nc2ccc(Oc3ncnc4ccn(C)c34)cc2)c1	0
COc1cc(Nc2nccc(N3CCC(NC(=O)Nc4cccc(C(C)=O)c4)C3)n2)cc(OC)c1OC (stereo not drawn) [GSK1379753]	0
C[C@@H](Oc1cc(-n2cnc3cc(-c4ccnc(NCCS(C)(=O)=O)c4)ccc32)sc1C(N)=O)c1ccccc1Cl [GSK907232]	0
COC(=O)Nc1nc2cc(Oc3ccc(NC(=O)Nc4cc(C(F)(F)F)ccc4F)cn3)ccc2[nH]1.Cl.Cl [GW681170]	16
